Measurements as given in PubChem BioAssay (NCI).
The panel holds about 83,000 compounds, 20% with a hit somewhere; the sample as a whole holds those more often.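 Values shown are percent growth following 48 h exposure of cells in 96-well plates to a single concentration of compound; below 10 was considered active.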 Values without a mark were called inactive. Active and inactive are the calls of the source.

These molecules were tested on 786-0 renal (assay: NCI-60 one-dose screen, 48 h (100 = growth as untreated, 0 = no growth, -100 = all killed)). Details: 10 µM unless noted.

| SMILES | growth |
| --- | --- |
| Nc1c(C(=O)Nc2ccccc2)sc2nc3c(cc12)CN(C(=O)OCc1ccccc1)CC3 | 50% |
| Cc1cccc(C)c1NC(=O)CN(CC(C)C)CC(O)COc1ccccc1 (centres undefined) | 78.6% |
| C=C(C)[C@@H]1CCC=C2CC[C@]3(C)[C@H](CC[C@@H]4[C@@]5(C)CCCNC(C)(C)[C@@H]5CC[C@]43C)[C@H]21 | -5.34% (active) |
| COC(=O)/C=C/c1cc(OC(C)=O)c2c(c1)C(C(=O)OC)C(c1ccc(OC(C)=O)c(OC(C)=O)c1)O2 (centres undefined) | 19.8% |
| COc1ccc(-c2[nH]c3ccccc3c2C=C(C#N)C#N)cc1 | 14.9% |
| COc1ccc(-c2nnc(N3CCN(C(=O)CN4CCN(c5ccccc5)CC4)CC3)nc2-c2ccc(OC)cc2)cc1 | 33.7% |
| O=c1[nH]c2ccccc2cc1-c1nc2ccc(Cl)cc2[nH]1 | 52.8% |
| O=C(NC[C@H](O)CN1CCc2ccccc2C1)c1cc(NC2COC2)ncn1 | 92% |
| COC1=CC2C=C(C3N(c4ccccc4)NC(=O)[C@@H]4CCCN34)C(=O)NC2C=C1 (some centres undefined) | 99.5% |
| C#C[C@@]1(O)[C@@H](CO)O[C@@H](n2cc(-c3ccco3)c3c(N)ncnc32)[C@@H]1O | 85.6% |
| Cc1[nH]c(N=Nc2ccccc2)nc1N=Nc1ccccc1 | 6.21% (active) |
| COc1ccc(Nc2nc(SCC(C)C)nc(-c3ccc(F)cc3)c2C#N)cc1 | 60.8% |

The molecules below were run on COLO 205 colon in the same assay as above. Details: 10 µM unless noted.

| SMILES | growth |
| --- | --- |
| O=C(Nc1ccc2ncnc(Nc3cccc(C(F)(F)F)c3)c2c1)c1cccs1 | 24.1% |
| O=C1[C@@H](OS(=O)(=O)CC(F)(F)F)[C@H](c2ccc(F)cn2)N1c1cc2c3ccccc3ccc2c2ccccc12 | 101% |
| COc1cc2cc(c1Cl)N(C)C(=O)C[C@H](OC(=O)[C@H](C)N(C)C(=O)CCS)C[C@]1(C)O[C@H]1[C@H](C)[C@@H]1C[C@@](O)(NC(=O)O1)[C@H](OC)/C=C/C=C(\C)C2 | -65.7% (active) |
| COc1cc(/C=C/C(=O)c2cccs2)ccc1OCc1ccc(Cl)nc1 | 98.1% |
| COc1cc(/C=C/C(=O)/C=C/c2cc3ccc(Cl)cc3[nH]c2=O)ccc1O | 105% |
| COc1ccc(/C=C/C(=O)/C=C(/C=C/c2ccc(OC)c(OC)c2)OB(F)F)cc1OC | -23.2% (active) |
| COc1cc(/C=C/C(=O)/C=C/c2cc3ccc(Cl)cc3n(Cc3ccccc3)c2=O)ccc1O | 7.89% (active) |
| C=C(C)[C@@H]1CC[C@]2(C(=O)OCCCC[P+](c3ccccc3)(c3ccccc3)c3ccccc3)CC[C@]3(C)[C@H](CC[C@@H]4[C@@]5(C)CC[C@H](OC(=O)C(Cl)Cl)C(C)(C)[C@@H]5CC[C@]43C)[C@@H]12 | -74.4% (active) |
| COc1ccc(C(=S)c2cc(OC)c(OC)c(OC)c2)cc1OC(=O)CCl | 16.7% |
| CNCc1cccc2c1OCCOCCOCCN(CCN1CCOCC1)S(=O)(=O)c1ccc(cc1)-c1cnc(N)c(n1)C(=O)N2 | 22.3% |
| COc1ccc2[nH]c(=O)c(/C=C/C(=O)/C=C/c3ccc(O)c(OC)c3)cc2c1 | 29.6% |
| Fc1ccc(N/N=C/c2ccc(-n3cccn3)cc2)cc1 | 98.1% |
| COc1cc(F)c(-c2nc3c(C)cccc3n2Cc2c(F)cccc2F)c(F)c1 | 98% |
| Cc1nc(C)c(C)nc1C | 119% |
| Oc1ccc(CNNc2ccnc3c(O)cccc23)c2cccnc12 | 64.8% |
| N#Cc1ccc(N2Cc3cc(Cl)ccc3OC3=C2C(=O)N(Cc2ccccc2)C3=O)cc1 | -69.2% (active) |
| CC(=O)OCC1SC(OC(C)=O)C(NC(=O)/C=C/CCl)C(OC(C)=O)C1OC(C)=O (centres undefined) | 107% |
| S=C(Nc1ccccc1)c1ccccn1 | 67.9% |
| COc1cc(C(C)c2ccc3c(ccn3C)c2)cc(OC)c1OC (centres undefined) | -56.6% (active) |

| SMILES | growth |
| --- | --- |
| COc1cc(C2=NN(C(C)=O)C(c3cccc(Nc4ccnc5cc(C(F)(F)F)ccc45)c3)C2)cc(OC)c1OC (centres undefined) | 50.3% |
| CC(C)CSc1nc(Nc2ccccc2)c(C#N)c(-c2ccc(F)cc2)n1 | 20.3% |
| C[C@H]1[C@H](C)CC[C@]2(C(=O)OCCCC[P+](c3ccccc3)(c3ccccc3)c3ccccc3)CC[C@]3(C)C(=CC[C@@H]4[C@@]5(C)CC[C@H](OC(=O)C(Cl)Cl)C(C)(C)[C@@H]5CC[C@]43C)[C@H]12 | -84.9% (active) |
| CC(/C=C/c1ccccc1)=N/NC(=O)c1ccncc1 | 119% |
| O=C(O)c1cn(C2CC2)c2cc(N3CCN(C(=O)CSc4nnc(-c5ccc(Cl)cc5)n4-c4ccccc4)CC3)c(F)cc2c1=O | 109% |
| C1=CC2=CC=C3C=CC=C4C(c5nc6c7ccccc7c7ccccc7c6[nH]5)=CC(=C1)C2C34 (centres undefined) | 120% |
| Nc1c(C(=O)Nc2ccccc2)sc2nc3c(cc12)CN(C(=O)OCc1ccccc1)CC3 | 55.3% |
| Cc1cccc(C)c1NC(=O)CN(CC(C)C)CC(O)COc1ccccc1 (centres undefined) | 100% |
| C=C(C)[C@@H]1CCC=C2CC[C@]3(C)[C@H](CC[C@@H]4[C@@]5(C)CCCNC(C)(C)[C@@H]5CC[C@]43C)[C@H]21 | -43.6% (active) |
| COC(=O)/C=C/c1cc(OC(C)=O)c2c(c1)C(C(=O)OC)C(c1ccc(OC(C)=O)c(OC(C)=O)c1)O2 (centres undefined) | 38.9% |
| COc1ccc(-c2[nH]c3ccccc3c2C=C(C#N)C#N)cc1 | -8.28% (active) |
| COc1ccc(-c2nnc(N3CCN(C(=O)CN4CCN(c5ccccc5)CC4)CC3)nc2-c2ccc(OC)cc2)cc1 | 17.5% |
| O=c1[nH]c2ccccc2cc1-c1nc2ccc(Cl)cc2[nH]1 | 52.2% |
| O=C(NC[C@H](O)CN1CCc2ccccc2C1)c1cc(NC2COC2)ncn1 | 92.4% |
| COC1=CC2C=C(C3N(c4ccccc4)NC(=O)[C@@H]4CCCN34)C(=O)NC2C=C1 (some centres undefined) | 111% |
| C#C[C@@]1(O)[C@@H](CO)O[C@@H](n2cc(-c3ccco3)c3c(N)ncnc32)[C@@H]1O | 46.4% |
| Cc1[nH]c(N=Nc2ccccc2)nc1N=Nc1ccccc1 | 17.2% |
| COc1ccc(Nc2nc(SCC(C)C)nc(-c3ccc(F)cc3)c2C#N)cc1 | 72.4% |
